KB-V1 cytotox = kills drug-selected multidrug resistant KB-V1 cells. KB-V1 MDR cells viability, CellTiter-Glo, 72 h. Potency, µM (doses to about 46.1 µM), hits mostly cytotoxic. 400,000 tested, 3.4% active; note: nearly all actives have a fitted effect of over 60% in size
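Luminescent ATP read-out (CellTiter-Glo, 10 min) measures survival of drug-selected KB-V1 MDR cells after 72 h, 37 degrees C compound exposure. Medium: phenol-red-free DMEM, 10% FBS. Values from fitted concentration-response curves.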
KB-3-1 cytotox = KB-3-1 parental cell cytotoxicity; Potency, µM (series often up to 46.1 µM), hits mostly cytotoxic; KB-3-1 viability, CellTiter-Glo ATP luminescence, 72 h; 400,000 tested, 1.4% active; note: nearly all actives have a fitted effect of over 60% in size
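Viability of parental KB-3-1 cells, measured by CellTiter-Glo luminescence, followed a 72 h incubation at 37 °C with pinned compounds in phenol-red-free DMEM containing 10% FBS.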
SW480 rereplic = induces DNA re-replication in SW480 colon adenocarcinoma cells. 340,000 tested, 1.8% active. AID 624297. SW480 DNA re-replication, Hoechst DNA content imaging, 48 h. Potency, µM (doses to about 46.1 µM), actives largely listed as activators; note: nearly all actives have a fitted effect of over 55% in size
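Hoechst fluorescence of nuclei (405 nm excitation, 500-530 nm emission) measured by plate-scanning imager after 48 hr compound exposure at 37 C; re-replication scored as increased number of nuclei with elevated intensity.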
HT1080 IDH1KD tx = kills HT-1080 cells with IDH1 knockdown; HT-1080 IDH1 knockdown viability, ATP luminescence, 48 h; Potency, µM (highest dose often 46.1 µM), hits mostly cytotoxic; 360,000 tested, 2% active; AID 686971
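After a 2 h attachment period, IDH1KD HT-1080 cells took pin-transferred compound for 48 h at 37 °C; ATP-based luminescence after 10 min room-temperature reagent incubation reported viability.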
HT1080NT lethal = kills 2HG-producing HT-1080-NT fibrosarcoma cells; HT-1080-NT fibrosarcoma viability, CellTiter-Glo ATP luminescence, 48 h; AID 686970; Potency, µM (highest dose often 46.1 µM), actives largely listed as cytotoxic; 360,000 tested, 1.6% active;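 note: NT is the 2HG producing partner of a matched IDH1 knockdown line; nearly all actives have a fitted effect of over 55% in size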
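Viability by CellTiter-Glo luminescence after 48 h compound exposure at 37C of HT-1080-NT cells (750/well, RPMI, 5% FBS). % activity scaled between DMSO wells and medium-only wells, then curve-fitted and categorized by curve class.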
MCF10A rerep = inducers of DNA re-replication in MCF 10A breast cells | MCF 10A DNA re-replication, Hoechst nuclear intensity, 48 h | Potency, µM (highest dose often 46.1 µM), most hits filed as activators | 350,000 tested, 2.9% active; note: nearly all actives have a fitted effect of over 50% in size
Hits are given with their value; 0 = inactive; ? = inconclusive; - = not tested or not shown; ! = not confirmed by another sample; [ ] = another dose, or the depositor's remark. In the library only some 8% were active in any assay of this set; here they are far more common. Calls come from the whole dose curve; as a rule, active = well fitted curve in the direction sought with a large enough effect; inconclusive = small, poorly fitted or top-dose-only effect, or another doubt; inactive = no such curve, though single readings can be large; an effect the other way counts as inactive or inconclusive.

SMILES	KB-V1 cytotox	KB-3-1 cytotox	SW480 rereplic	HT1080 IDH1KD tx	HT1080NT lethal	MCF10A rerep
COCCNC(=S)N/N=C(\C)c1ccc(-n2ccnc2)cc1	?	0	7.1µM	10µM	?	0
CS(=O)(=O)NCCCNc1ccc(C(F)(F)F)cc1[N+](=O)[O-]	?	?	0	0	0	0
CCCCCCCCC1=NCCc2c1[nH]c1ccccc21	0	0	?	?	?	11.6µM
O=C1CSC(=S)N1/N=C/c1cc(Br)c(O)c(Br)c1	0	0	0	?	0	?
COc1cccc(NC(=O)Nc2ccc(C(C)(C)C)cc2)c1	0	?	?	?	16.4µM	?
NC(=O)c1ccc(NCCc2ccco2)cc1	0	0	-	0	0	-
O=[N+]([O-])c1ccc(CSc2nnc(Cc3ccccc3)n2-c2ccc(F)cc2)cc1	?	0	-	0	0	0
CCCCCCSc1cc(-c2nc3ccc(C)cn3c2NCc2ccccc2)ccc1OC	13µM!	?	?	?	?	?
O=C(N/N=C/c1ccccc1)c1[nH]c2ccc(Br)cc2c1-c1ccccc1	0.82µM	0.73µM	?	0.73µM	0.46µM	?
Cc1cc(NC(=O)Nc2ccc(F)cc2F)n(C)n1	0	?	0	?	?	?
Nc1c2c(nc3ccccc13)CCC2	0	0	0	0	0	?
Cc1cc(C)c2[nH]c(=O)c(CN(Cc3ccco3)C(=S)NCC3CCCO3)cc2c1 (stereo not given)	0	0	0	0	0	0
COc1ccc(CCc2nnc(CCC(=O)N(C)Cc3ccnc4ccccc34)o2)cc1	0	0	0	21µM	?	0
COc1cc(C=O)c(Br)cc1OCc1ccc(C)cc1	0	0	?	0	0	9.2µM
COc1ccc(/C=N/NC(=O)c2cccc([N+](=O)[O-])c2)cc1OS(=O)(=O)c1ccccc1	0	0	0	0	0	0
Cc1ccc(NC(=O)C(c2ccccc2)N2CCN(CC(=O)NC3CC3)CC2)cc1Cl (stereo not given)	0	0	0	0	0	0
O=C(OCC(=O)N1CCN(S(=O)(=O)c2ccc(Cl)cc2)CC1)C1CCC1	0	0	0	0	0	0
Cc1ccc(C2Nc3cc(C)c(C)cc3-n3c(-c4ccccc4)c4c(=O)n(C)c(=O)n(C)c4c32)o1 (stereo not given)	?	0	-	-	-	-
COc1ccc(-c2ccc(=O)[nH]n2)cc1	1.8µM	0	0	0	0	0
Cc1ccc2c(CNCc3ccccc3)cc(=O)oc2c1	3.7µM	5.2µM	8.2µM	8.2µM	5.2µM	12µM
Cc1ccc(NC(=O)N2CCN(C/C=C/c3ccccc3)CC2)cc1	0	0	0	0	0	0
O=C(CSc1nnc(-c2ccccn2)n1Cc1ccco1)c1ccccc1	?	0	0	0	0	0
CCCCOc1ccc(S(=O)(=O)N2CCN(c3ccccc3OCC)CC2)cc1	0	?	-	-	-	-
COCCCn1c(=N)c(C(=O)NC2CCCCC2)cc2c(=O)n3ccccc3nc21	0	0	5.2µM	0	0	3.3µM
CCC(C(=O)Nc1ccccc1OC)n1nc(C)c2sc3ccccc3c2c1=O (stereo not given)	0	0	-	-	-	-
SMILES	KB-V1 cytotox	KB-3-1 cytotox	SW480 rereplic	HT1080 IDH1KD tx	HT1080NT lethal	MCF10A rerep
Cc1ccc(C(=O)NC(=S)N2CCN(c3ccc([N+](=O)[O-])cc3)CC2)cc1	23µM	0	0	0	0	0
COc1ccc(-c2cc3nc(C)c(CCC(=O)NCCc4ccc(Cl)cc4)c(C)n3n2)c(OC)c1	0	0	-	-	-	-
OC(c1ccco1)c1nc(-c2ccc(F)c(Cl)c2)cs1 (stereo not given)	0	0	-	?	0	-
FC(F)(F)c1cc(Sc2ccccc2)nc(-c2ccccn2)n1	?	0	?	?	12.6µM	0
CCCSc1nc2c(c(=O)[nH]1)C(c1ccc(F)cc1F)CC(=O)N2 (stereo not given)	0	0	-	-	-	-
CCc1cc(C(=O)Nc2cc(S(=O)(=O)N(CC)CC)ccc2N2CCN(C)CC2)sc1C	0	0	0	0	0	0
CN(C)CC(O)CN(c1ccccc1)c1ccccc1 (stereo not given)	0	0	0	0	0	0
CCn1c2ccccc2c2cc(NS(=O)(=O)c3ccc(C)cc3)ccc21	?	?	?	?	?	18.4µM
N=C1S/C(=C\c2ccc(-c3cccc(Cl)c3)o2)C(=O)N1c1nccs1	?	7.3µM	?	?	0	?
O=C(c1ccccc1)c1coc(-c2ccccc2)c1	?	0	0	0	0	0
CC1CCCC(NC(=O)CSc2nnc(-c3cccnc3)o2)C1C (stereo not given)	0	0	-	0	0	-
C=C1C(=O)[C@]23C[C@H]1CCC2[C@@]1(C)C(C[C@@H]3O)[C@](C)(C(=O)OC)CC[C@@H]1O (stereo not given in full)	0	13µM	-	2.31µM	2.31µM	-
O=C(COc1ccc(S(=O)(=O)NC2CCCCC2)cc1)N1CCN(c2ccc(F)cc2)CC1	?	16.4µM	0	0	?	0
CCc1cccc(NC(=O)c2c(N3CCCC3=O)c3cc(C)ccc3n2C)c1	18µM	?	-	-	-	-
COc1cc(CNC(C)(C)CO)cc(Br)c1OCc1ccc(Cl)cc1Cl	18µM	?	0	16µM	16µM	18µM
Cc1ccc(C)c2[nH]c(=O)c(CN(Cc3nnnn3C3CCCCC3)CC3CCCO3)cc12 (stereo not given)	0	0	0	?	0	?
O=C(Nc1ccccc1C(=O)N1CCCCC1)c1nsc2ccccc12	0	0	-	-	-	-
CC12c3ccccc3C(c3ccccc31)C1C(=O)N(c3cccnc3)C(=O)C12 (stereo not given)	15µM	0	0	0	0	0
Cc1ccc(Nc2nc(Nc3ccc(Cl)cc3)nc(N3CCOCC3)n2)cc1	0	0	-	-	-	-
CC(=O)Nc1ccc(S(=O)(=O)NNC(=O)NC23CC4CC(CC(C4)C2)C3)cc1	0	0	0	0	0	0
CCN(CC)c1ccc(NC(=O)Cn2nc(C)n3cccc3c2=O)c(C)c1	0	0	-	-	-	-
O=C(CSc1nc2ccccc2c(=O)n1-c1ccccc1)NCc1ccco1	13µM	?	0	0[9.24 µM]	0	0
CC/C(C)=N\Nc1nc(-c2cc3cc(OC)ccc3oc2=O)cs1	0	0	?	15µM	?	?
NNC(=O)c1nnn(-c2nonc2N)c1-c1cccs1	0	0	0	0	0	0
CC(=O)[C@@H]1[C@@H]2C(=O)N(Cc3ccccc3)C(=O)[C@@H]2C2c3ccccc3C=CN21 (stereo not given in full)	0	0	0	0	0	5.8µM
Cc1cccn2c(=O)c3cc(C(N)=S)c(=N)n(CCCN4CCOCC4)c3nc12	0	0	8.2µM	0	0	?
O=C(C1COc2ccccc2O1)N1CCN(S(=O)(=O)c2cc(F)ccc2F)CC1 (stereo not given)	0	0	0	0	0	0

Screening data: PubChem BioAssay, National Center for Advancing Translational Sciences (NCATS)
